This passage reports growth results from PubChem BioAssay (NCI).

About 83,000 compounds went through this panel and 20% of them were active in at least one assay; those are over-represented in the sample as a whole.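 Interpretation: 100, growth as untreated; towards 0, rising growth inhibition; 0, no net growth; 0 to -100, cell death. Compounds scoring below 10 were considered active.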 Values without a mark were called inactive. Active and inactive are the calls of the source.

Some test systems named below: SR leukemia; RPMI-8226 leukemia; OVCAR-8 ovarian; OVCAR-5 ovarian; OVCAR-4 ovarian; SK-OV-3 ovarian; IGROV1 ovarian; OVCAR-3 ovarian; NCI/ADR-RES ovarian; T-47D breast; BT-549 breast; MDA-MB-435 melanoma; SW-620 colon; MCF7 breast; HCT-116 colon; HCC-2998 colon; KM12 colon; HS 578T breast.
Assay in all cases: NCI-60 one-dose screen, 48 h (100 = growth as untreated, 0 = no growth, -100 = all killed)
Common to all, as to settings: 10 µM unless noted

For the compound `COc1ccc(Oc2nc(Nc3ccc(N4CCOCC4)cc3)ncc2NC(=O)Nc2cccc(OC)c2)cc1`, the growth in the experiment on SR leukemia was 74.2%; in the experiment with RPMI-8226 leukemia, 56.8%; with OVCAR-8 ovarian, 50.3%; with OVCAR-5 ovarian, 103%; in the experiment on OVCAR-4 ovarian, 75.8%; in the experiment on SK-OV-3 ovarian it was 87%. The growth in the experiment with IGROV1 ovarian is 76.2%; in the experiment with OVCAR-3 ovarian it was 68.4%; in the experiment on NCI/ADR-RES ovarian, 85.2%; in the experiment on T-47D breast it was 75.2%; with BT-549 breast, 34.3%; in the experiment with MDA-MB-435 melanoma it was 60.2%. For the same compound, the growth is 67.5% with SW-620 colon; 88.6% in the experiment on MCF7 breast; 19% in the experiment with HCT-116 colon; 40.3% in the experiment on HCC-2998 colon; 59.2% in the experiment on KM12 colon.
Take `CC(C)c1ccc2c(c1)CCC1C2CCCC1(C)NCc1ccccc1` (centres undefined): the growth in the experiment with SR leukemia was 0.88% (active); with RPMI-8226 leukemia, -35.2% (active); in the experiment with OVCAR-8 ovarian, 91.5%; in the experiment on OVCAR-5 ovarian, 53.5%; in the experiment on OVCAR-4 ovarian, 67.7%; with SK-OV-3 ovarian it was 86.4%. For the same compound, the growth was 84.2% with IGROV1 ovarian; 80.4% in the experiment with OVCAR-3 ovarian; 62.7% in the experiment on NCI/ADR-RES ovarian; 12.8% with T-47D breast; 106% with BT-549 breast; 18.2% in the experiment on MDA-MB-435 melanoma. For the same compound, the growth was 3.49% (active) in the experiment on SW-620 colon, 75.5% in the experiment with MCF7 breast, 60.3% in the experiment on HCT-116 colon and -91.3% (active) in the experiment on HCC-2998 colon.
For the compound `CC(=O)Oc1c(Cl)c(Cl)c(Cl)c(Cl)c1Cl`, the growth was 106% in the experiment with SR leukemia; 73.4% in the experiment with RPMI-8226 leukemia; 92.6% in the experiment with OVCAR-8 ovarian; 100% with OVCAR-5 ovarian; 91.4% with SK-OV-3 ovarian; 92% in the experiment on IGROV1 ovarian. Also, the growth was 107% with OVCAR-3 ovarian; 106% with HS 578T breast; 93.4% in the experiment with NCI/ADR-RES ovarian; 89.2% in the experiment with T-47D breast; 95.4% in the experiment on BT-549 breast; 102% in the experiment with MDA-MB-435 melanoma. For the same compound, the growth with SW-620 colon is 102%; in the experiment on MCF7 breast, 93.8%; in the experiment on HCT-116 colon it was 99.4%; in the experiment with HCC-2998 colon, 94.9%.
In the case of `CS(=O)(=O)c1ccc(C(=O)N/N=C/c2cccc3ccccc23)cc1`, the growth in the experiment on SR leukemia is 32.5%; with RPMI-8226 leukemia, 87.7%; in the experiment with OVCAR-8 ovarian it was 83.9%; with OVCAR-5 ovarian it was 109%; in the experiment with SK-OV-3 ovarian, 78.1%; with IGROV1 ovarian it was 63.3%. Moreover, the growth with OVCAR-3 ovarian was 67.8%; in the experiment with HS 578T breast, 85.1%; in the experiment with NCI/ADR-RES ovarian it was 73.5%; in the experiment on T-47D breast it was 85.3%; with BT-549 breast it was 87.6%; with MDA-MB-435 melanoma, 17.1%. The growth in the experiment on SW-620 colon is 63.2%; with MCF7 breast, 44.9%; with HCT-116 colon, 61.8%; in the experiment with HCC-2998 colon, 84.5%.
With `CCCCCCCCN=C(NCCCCCCCC)SCc1cccc2ccccc12`, the growth is -34.6% (active) in the experiment on SR leukemia; -42.1% (active) with RPMI-8226 leukemia; -92.5% (active) in the experiment on OVCAR-8 ovarian; -84.2% (active) in the experiment with OVCAR-5 ovarian; -91.7% (active) in the experiment with OVCAR-4 ovarian; -96.3% (active) in the experiment with SK-OV-3 ovarian. The growth in the experiment with IGROV1 ovarian is -55.5% (active); in the experiment on OVCAR-3 ovarian, -97.9% (active); with T-47D breast, -97.5% (active); with BT-549 breast it was -74.8% (active); in the experiment with MDA-MB-435 melanoma, -95.6% (active); in the experiment with SW-620 colon it was -91.6% (active). The growth is -88.9% (active) in the experiment with MCF7 breast, -83.3% (active) in the experiment on HCT-116 colon, -96.4% (active) with HCC-2998 colon and -94.1% (active) in the experiment with KM12 colon.
As to `CCOC(=O)c1ccc2c(c1)nc(-c1ccc(Cl)cc1)n2-c1cc(C(C)(C)C)[nH]n1`, the growth in the experiment on SR leukemia was -22.3% (active); in the experiment with RPMI-8226 leukemia, 75.6%; in the experiment with OVCAR-8 ovarian, 70.1%; in the experiment on OVCAR-5 ovarian, 60.5%; in the experiment with OVCAR-4 ovarian, 63.5%; in the experiment on SK-OV-3 ovarian, 18.9%. Further, the growth was 42.3% in the experiment on IGROV1 ovarian; 13.5% with OVCAR-3 ovarian; 4.4% (active) in the experiment on NCI/ADR-RES ovarian; 49.3% with T-47D breast; 16.8% in the experiment with BT-549 breast; -31.2% (active) in the experiment on MDA-MB-435 melanoma. Also, the growth in the experiment on SW-620 colon was 42.1%; with HCT-116 colon, 8.57% (active); with HCC-2998 colon it was 56.1%; in the experiment with KM12 colon, 29.9%.
Turning to `COc1ccc(NC(=O)c2sc3c(=O)[nH]c(C(F)(F)F)nc3c2C)cc1`, the growth in the experiment with SR leukemia is 106%; with RPMI-8226 leukemia it was 95%; in the experiment on OVCAR-8 ovarian, 100%; with OVCAR-5 ovarian it was 116%; in the experiment on SK-OV-3 ovarian, 98.5%; in the experiment with IGROV1 ovarian, 90%. The growth in the experiment on OVCAR-3 ovarian was 112%; in the experiment on HS 578T breast it was 104%; with NCI/ADR-RES ovarian, 102%; in the experiment on T-47D breast, 89.7%; in the experiment on BT-549 breast it was 103%; with MDA-MB-435 melanoma, 103%. For the same compound, the growth with SW-620 colon is 112%; in the experiment on MCF7 breast it was 84.3%; in the experiment on HCT-116 colon it was 100%; in the experiment with HCC-2998 colon it was 111%; with KM12 colon it was 106%.
As to `NC(=O)N/N=C\c1ccc([N+](=O)[O-])o1`, the growth is 96.1% in the experiment on SR leukemia; 86% in the experiment on RPMI-8226 leukemia; 97.6% in the experiment on OVCAR-8 ovarian; 103% in the experiment on OVCAR-5 ovarian; 114% in the experiment on SK-OV-3 ovarian; 105% in the experiment on IGROV1 ovarian. For the same compound, the growth in the experiment on OVCAR-3 ovarian is 109%; in the experiment on HS 578T breast it was 79.2%; in the experiment on NCI/ADR-RES ovarian it was 95.1%; in the experiment on T-47D breast it was 101%; in the experiment with BT-549 breast it was 106%; in the experiment with MDA-MB-435 melanoma, 102%. In addition, the growth in the experiment on SW-620 colon was 96.9%; with MCF7 breast it was 94.6%; in the experiment on HCT-116 colon it was 109%; with HCC-2998 colon, 104%.
As for `COc1cc(NCC(O)CN(CC(C)C)CC(C)C)c2ncccc2c1` (centres undefined), the growth was 50.6% in the experiment with SR leukemia; 37.6% in the experiment on RPMI-8226 leukemia; 63.3% in the experiment with OVCAR-8 ovarian; 101% in the experiment with OVCAR-5 ovarian; 19.5% in the experiment on OVCAR-4 ovarian; 87.4% in the experiment on SK-OV-3 ovarian. In addition, the growth with IGROV1 ovarian was 74.3%; in the experiment on OVCAR-3 ovarian it was 47.4%; in the experiment on NCI/ADR-RES ovarian, 92.4%; with T-47D breast it was 1.96% (active); in the experiment with BT-549 breast, 95.2%; in the experiment with MDA-MB-435 melanoma, 107%. In addition, the growth with SW-620 colon is 74.9%; in the experiment with MCF7 breast, -25.6% (active); in the experiment with HCT-116 colon, 80.2%; in the experiment on HCC-2998 colon it was 93.6%; with KM12 colon, 96%.
As to `COc1ccc(/C=C(\C#N)c2cc(OC)c(OC)c(OC)c2)cc1`, the growth was 12.1% in the experiment on SR leukemia; 12.3% in the experiment on RPMI-8226 leukemia; 15.6% in the experiment with OVCAR-8 ovarian; 38.6% in the experiment on OVCAR-5 ovarian; -6.74% (active) in the experiment on SK-OV-3 ovarian; 17.9% in the experiment with IGROV1 ovarian. In addition, the growth was -25.1% (active) with OVCAR-3 ovarian; 36% in the experiment with HS 578T breast; 2.63% (active) with NCI/ADR-RES ovarian; 55.7% in the experiment on T-47D breast; 27.3% in the experiment on BT-549 breast; 0.449% (active) in the experiment with MDA-MB-435 melanoma. The growth is 29.7% in the experiment on SW-620 colon; 3.63% (active) with MCF7 breast; 1.54% (active) in the experiment with HCT-116 colon; 21.7% with HCC-2998 colon; 6.76% (active) with KM12 colon.
